# In PubChem BioAssay AID463190 (Sanford-Burnham Center for Chemical Genomics, 2010):
# Screen size: about 330,000 compounds; about 7,300 (2.2%) were called active. This excerpt belongs to a sample that is enriched for actives. Values without a mark were called inactive.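 How the source made its calls: active means inhibition of at least 40%; inactive means the rest.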
# Test: growth inhibitors of tim10-1 mutant yeast, primary screen, luminescence, uHTS (AID 463190);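 further: mutant grown at 25 °C; 0% = DMSO wells with yeast and 100% = wells holding no yeast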
# Conditions: S. cerevisiae tim10-1 ts strain growth, BacTiter-Glo, 24 h; at 20 µM; stronger effect = higher value
row,SMILES,inhibition
1,CCOC(=O)Cc1csc(NC(=O)CSc2ccc(Br)cc2)n1,46.9% (active)
2,CC(C)(C)c1ccc(C(=O)NCc2nnc(SCC(=O)N3CCCc4ccccc43)n2-c2ccccc2)cc1,1.45%
3,Cc1ccc(SC(CC(=O)c2ccc(C(C)(C)C)cc2)C(=O)O)cc1 (stereo unspecified),40.7% (active)
4,COc1cccc(CNS(=O)(=O)c2cc3c(cc2C)n(C)c(=O)c(=O)n3C)c1,8.44%
5,COc1ccc(CCOC(=O)CNC(=O)c2ccc(Cl)cc2Cl)cc1,18.1%
6,COc1nc(NCc2ccc(Cl)cc2)nc(OC)n1,6.89%
7,CCc1nc2nc(C)c(NS(=O)(=O)c3ccc4c(c3)CCCC4)c(=O)n2[nH]1,-10.4%
8,CSc1ccc(S(=O)(=O)NC2CCCCC2)cc1,45.6% (active)
9,C=CCNc1nc(C)nc(OC)n1,7.31%
10,NS(=O)(=O)c1ccc(CCNC(=O)c2nc(CS(=O)(=O)c3ccc(Cl)cc3)no2)cc1,-1.2%
11,Cc1ccc(S(=O)(=O)NCCC(c2ccccc2)c2ccccc2)cc1C(=O)O,25.2%
12,COC(=O)c1c(C)[nH]c(C(=O)/C=C/c2ccc(Cl)cc2)c1C,5.77%
13,COc1ccc(C(=O)Nc2ccccc2C(=O)N/N=C/c2ccccc2OC)cc1,66.7% (active)
14,CCOC(=O)c1c(NC(=O)C2CC=CCC2C(=O)O)sc(C)c1CC (stereo unspecified),15.4%
15,Cc1nc2sc(C(=O)c3ccccc3)c(N)c2c2c1CCCC2,42.2% (active)
16,CN(Cc1ccccc1)CC(O)COc1ccc(CNCc2cc3ccccc3s2)cc1 (stereo unspecified),-10.1%
17,COC(=O)C(NS(=O)(=O)c1ccc(F)cc1)c1ccccc1 (stereo unspecified),13.7%
18,OCc1nc(CO)n(Cc2ccccc2)n1,4.38%
19,Cc1cc(C)n(S(=O)(=O)c2cccc([N+](=O)[O-])c2)n1,12.8%
20,Cc1ccc(C)c(N2CCN(S(=O)(=O)c3ccc4c(c3)oc(=O)n4C)CC2)c1,27.4%
21,COc1ccc(OC)c(/C(C)=N\NC(=O)c2cc3cc(Cl)ccc3n2C)c1,14.6%
22,CN(C)C(=O)c1ccc(NC(=O)c2ccccc2-c2ccccc2)cc1,3.15%
23,CCOC(=O)c1c(C)oc2ccc(OCC(=O)N(CC)CC)cc12,14.2%
24,CCC(=O)N1CCc2cc(S(=O)(=O)NC(C(=O)N3CCc4ccccc4C3)C(C)C)ccc21 (stereo unspecified),40.2% (active)

row,SMILES,inhibition
1,O=C(N/N=C1\CCSC1)c1cc(Cl)ccc1O,-11.5%
2,COc1ccc(C(=O)COC(=O)COc2ccc(C)c(C)c2)cc1,10.1%
3,COc1cccc(NC(=O)CN2CCN(CC(=O)Nc3ccccc3Cl)CC2)c1,19.6%
4,COc1ccc(-c2cc3ncccc3cn2)cc1,8.87%
5,NS(=O)(=O)c1ccc(CCNC(=S)Nc2ccc(S(N)(=O)=O)cc2)cc1,8.83%
6,Cc1cc(C)cc(OCC(=O)NNC(=O)CCN2C(=O)c3ccccc3C2=O)c1,9.29%
7,CCOc1cccc(-c2nnc(SCC(=O)NC3CC3)n2C)c1,6.04%
8,CCOC(=O)/C=C/CN(C(=O)OC(C)(C)C)S(=O)(=O)N1CC=CC1,17.9%
9,C[C@@H](NC(=O)OC(C)(C)C)c1nnc(S(=O)(=O)Cc2ccccc2)o1,45.1% (active)
10,O=C(CN1CCN(c2nc(-c3ccccc3)cs2)CC1)NCc1ccc2c(c1)OCO2,30.8%
11,CCCC(NC(=O)c1ccco1)c1nc2ccccc2[nH]1 (stereo unspecified),14.1%
12,CCOc1ccc(-c2cc(C(=O)N/N=C/c3ccc(O)cc3)c3ccccc3n2)cc1,6.2%
13,CC(C)c1cc(CN2CCOCC2)cc(C(C)C)c1O,-5.76%
14,CCCN(CC1COc2ccccc2O1)C(=S)Nc1ccc(C)cc1 (stereo unspecified),46.4% (active)
15,O=C(O)c1ccccc1CSc1nc2ccccc2s1,2.18%
16,Nc1ccc(-c2nnc(-c3ccc(-c4ccccc4)cc3)o2)cc1,45.9% (active)
17,Cc1occc(=O)c1OCc1ccc(F)cc1,1.21%
18,COc1ccc(C)cc1Nc1n[n+](-c2ccccc2)c(-c2cccc(Cl)c2Cl)s1,22.9%
19,CCOc1ccccc1-n1c(SCC(=O)NCc2ccco2)nnc1-c1ccncc1,8.51%
20,CC(=O)O[C@H]1c2ccccc2-c2ccccc2[C@@H]1OC(C)=O,4.4%
21,CC[C@H](C)C(=O)N[C@H]1CCCN1C(=O)/C=C/c1ccccc1,-0.774%
22,Cc1nn(C(=O)c2ccoc2C)c(N)c1-c1ccccc1,2.61%
23,CC1=CC(C)(C)Nc2ccc(OC(=O)C(Cc3ccccc3)N3C(=O)C4CCCCC4C3=O)cc21 (stereo unspecified),25.9%
24,CC1(C)CC(=O)C(C=NCCN2CCN(C(=S)Nc3cccc(Cl)c3)CC2)=C(O)C1,6.34%

row,SMILES,inhibition
1,O=C(O)C1CCN(c2ccc([N+](=O)[O-])cc2[N+](=O)[O-])CC1,4.89%
2,Cc1ccc(C(C[N+](=O)[O-])c2c(C)cc3ccccn23)cc1 (stereo unspecified),41.6% (active)
3,O=S(=O)(Nc1cccc(Oc2ccc(Cl)cc2)n1)c1ccc(F)cc1,43.9% (active)
4,Nn1c(SCC(=O)NC2CCCC2)nnc1-c1ccccc1F,-11.7%
5,CC(C)(C)CN1CCNC(=O)C1CC(=O)NC1Cc2ccccc2C1 (stereo unspecified),16.6%
6,Cc1cc(NCc2ccco2)n2c(nc3ccccc32)c1C#N,7.48%
7,Cc1cc(Nc2ccccc2)n(C(=O)c2ccc(N)cc2)n1,50.1% (active)
8,COCCN(C(=O)COC(=O)Cc1cccc(OC)c1)c1c(N)n(Cc2ccccc2)c(=O)[nH]c1=O,0.462%
9,CC(=O)/C(=N\Nc1ccc(Cl)cc1Cl)Sc1cccc2cccnc12,53.2% (active)
10,CCn1c(SCC(=O)Nc2cc(C)c(Cl)cc2OC)nnc1-c1ccco1,14%
11,COC1=C(N2CCOCC2)C(=O)c2ccccc2C1=O,9.96%
12,Cc1ccc(C(=O)Nc2c(C#N)c(C)c(C)n2Cc2ccccc2)cc1,17.9%
13,COc1cc2c(cc1OC)C(C(=O)Nc1cc(C)c(OC)c(C)c1)CC(=O)N2 (stereo unspecified),-5.96%
14,CCOc1ccc(S(=O)(=O)Nc2nc3cc(OC)ccc3s2)cc1,-15.2%
15,COc1ccc(-c2cc(=O)oc3cc(OCC(=O)N[C@@H](Cc4c[nH]c5ccccc45)C(=O)O)ccc23)cc1,16.2%
16,CC(C)(C)c1ccc(C(=O)NCc2ccco2)cc1,15.4%
17,Cc1onc(-c2ccccc2Cl)c1C(=O)OCC(=O)c1ccccc1,11.7%
18,CNC(=S)NNC(=O)c1oc2nc(-c3ccccc3)cc(-c3ccco3)c2c1N,18.1%
19,Cc1nc(-c2ccccc2)sc1C(=O)/C=C/N(C)C,5.62%
20,Cc1cccc(NC(=O)Nc2cccc(Oc3c(F)c(F)c(F)c(F)c3F)c2)c1,21.3%
21,Cc1nn2c(c1-c1ccccc1)N=C(c1ccco1)CC2c1ccccc1 (stereo unspecified),45.5% (active)
22,O=C(NCC(c1cccs1)N1CCOCC1)c1cc(Cl)ccc1[N+](=O)[O-] (stereo unspecified),3.29%
23,O=Cc1ccc(OCc2cn3ccccc3n2)cc1,-8%
24,COc1ccccc1NC(=O)C1=C(C)Nc2nnnn2C1c1cccc(Br)c1 (stereo unspecified),42.4% (active)

row,SMILES,inhibition
1,CSc1cc(C)n(-c2ccccc2C)c(=S)c1C(C)=O,-13.6%
2,CCC1(C)NC(=O)N(CC(=O)N2CCN(c3cccc(Cl)c3)CC2)C1=O (stereo unspecified),9.91%
3,OC1CN=C2Sc3ccccc3N2C1 (stereo unspecified),10.5%
4,Cc1cccc(C(=O)OC(C)C(=O)NC2CCCc3ccccc32)c1O (stereo unspecified),14.7%
5,CCOc1cc(-c2conc2N)cc(OCC)c1OCC,41.9% (active)
6,Cc1cnc(CN(C)C(=O)CC2C(=O)NCCN2Cc2cccc(F)c2F)[nH]1 (stereo unspecified),0.623%
7,Cc1ccc(-c2cn3cc(C)ccc3n2)cc1,51.8% (active)
8,O=C(NCCCN1CCOCC1)c1ccc(N2CCCC2)c([N+](=O)[O-])c1,-9.34%
9,COc1ccc(-c2oc3ncnc(NCCCO)c3c2-c2ccc(OC)cc2)cc1,9.86%
10,O=C(COC(=O)c1ccc(S(=O)(=O)N2CCc3ccccc3C2)cc1)NC(=O)NCc1ccco1,0.504%
11,c1ccc2c(c1)CCc1snnc1-2,-9.47%
12,Cc1ccccc1C(=O)NNC(=O)CN1C(=O)c2ccccc2C1=O,23.4%
13,O=[N+]([O-])/C=C/c1ccc2c(ccn2Cc2ccccc2)c1,-97.4%
14,CC(C)(C)Cc1nnc(NC(=O)c2cc(-c3ccccc3)nc3ccccc23)s1,23.3%
15,CCOc1ccc(NC(=O)c2ccccc2NS(C)(=O)=O)cc1,-4.15%
16,CCOc1ccccc1N1CCN(C(=O)c2ccc3[nH]c(C)c(C)c3c2)CC1,48.8% (active)
17,CC(=O)Nc1ccc(S(=O)(=O)Nc2ccc(N3CCCCC3)cc2)cc1,3.03%
18,COC(=O)N(NC(=O)C(O)(C(C)C)C(C)C)c1ccccc1,-7.63%
19,CN(CCC1CCOCC1)Cc1cn[nH]c1-c1ccc(-c2ccccc2)cc1,18%
20,COc1ccc(NS(=O)(=O)c2ccc(Oc3c(C#N)cccc3C#N)cc2)cc1,-28.8%
21,NNC(=O)c1oc2nc(-c3ccccc3)cc(-c3ccco3)c2c1N,19.9%
22,COc1ccc2oc(-c3cccc(NC(=O)CSc4ccc(Cl)cc4)c3)nc2c1,21.6%
23,Cc1csc(NC(=O)C2=COCCO2)n1,6.44%
24,Cc1[nH]c2ccccc2c1C(=O)COC(=O)c1c(-c2ccccc2)noc1C,52.3% (active)
